ELG1 DNA repair: blocks ELG1-dependent DNA repair in HEK293T cells | Potency, µM (series often up to 46.1 µM), hits mostly inhibitors | 330,000 tested, 2.3% active | AID 504467 | HEK293T ELG1-luciferase reporter, luminescence, 16 h; DNA damage induced by 5-fluorouridine; also: nearly all actives have a fitted effect of over 55% in size
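In this reporter screen, reduction of luminescence relative to DMSO vehicle indicated activity. Compounds and 5-fluorouridine were added together to 2,000 cells per well, incubated for 16 hr at 37 °C, then developed with ONE-Glo.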
DT40 TDP1 CPT: growth inhibition of DT40 Tdp1-/-;hTDP1 cells with camptothecin (screen for TDP1 inhibitors). chicken DT40 Tdp1-/-;hTDP1 cells + 20 nM CPT, ATP luminescence, 48 h. 420,000 tested, 12% active. Potency, µM (titrated, usually from 46.2 µM), actives largely listed as inhibitors; also: nearly all actives have a fitted effect of over 55% in size
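Cell growth measured by CellTiter-Glo luminescence after a minimum 48 h, 37 C compound exposure with 20 nM CPT in Tdp1-knockout DT40 cells stably expressing hTDP1, seeded 400/well; qHTS titration format.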
IL-1B inflam inh: inhibitors of inflammasome signaling (IL-1 beta secretion). THP-1 LPS/ATP IL-1B secretion, AlphaLISA, 16 h; hits give low values. activity change, % at 57.5 µM. 360,000 tested, 4.7% active. AID 743279; in the data active = activity change below about -50%; inconclusive = mostly about -30% to -49%
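Secreted IL-1B measured by AlphaLISA bead assay after 16 h compound exposure of THP-1 cells; compounds (final up to 57.5 uM) added 1 h before LPS (250 ng/mL) and ATP (1.25 mM) stimulation; lower signal means less secretion.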
HT1080-NT tox: kills 2HG-producing HT-1080-NT fibrosarcoma cells | Potency, µM (titrated, usually from 46.1 µM), hits mostly cytotoxic | AID 686970 | HT-1080-NT fibrosarcoma viability, CellTiter-Glo ATP luminescence, 48 h | 360,000 tested, 1.6% active;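 also: NT is the 2HG producing partner of a matched IDH1 knockdown line; nearly all actives have a fitted effect of over 55% in size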
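Compounds were tested in concentration-response format on HT-1080-NT cells for 48 hours at 37 degrees C. Cell viability came from CellTiter-Glo luminescence; curves were classified by r2, response magnitude and activity.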
HT1080 IDH1KD tx: toxicity to HT-1080 IDH1 knockdown cells (counter line). HT-1080 IDH1 knockdown viability, ATP luminescence, 48 h. AID 686971. 360,000 tested, 2% active. Potency, µM (titrated, usually from 46.1 µM), actives largely listed as cytotoxic
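After a 2 h attachment period, IDH1KD HT-1080 cells took pin-transferred compound for 48 h at 37 °C; ATP-based luminescence after 10 min room-temperature reagent incubation reported viability.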
DT40 TDP1 no CPT: qHTS for Inhibitors of human tyrosyl-DNA phosphodiesterase 1 (TDP1): qHTS in cells in absence of CPT | Potency, µM (top dose mostly 46.2 µM), actives largely listed as inhibitors | 420,000 tested, 15% active | DT40 Tdp1-/- hTDP1 cells, no CPT, ATP luminescence, 48 h | AID 686978, 2013; also: nearly all actives have a fitted effect of over 55% in size
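Growth kinetics read by CellTiter-Glo luminescence after ≥48 hr at 37 °C. Cells: DT40 Tdp1-/- stably carrying human TDP1, 400 per well, compound exposure in the absence of CPT (DMSO vehicle).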
Numbers stand for hits; – = inactive; ? = inconclusive; · = no result shown; [ ] = dose if it differs, or a comment. Only some compounds are listed: those with a hit (about 19% of all), similar ones and a draw of the others. Unless noted, calls follow the shape of the dose curve; as a rule, active = well fitted curve in the direction sought with a large enough effect; inconclusive = small, poorly fitted or top-dose-only effect, or another doubt; inactive = no such curve, though single readings can be large; an effect the other way counts as inactive or inconclusive.

SMILES	ELG1 DNA repair	DT40 TDP1 CPT	IL-1B inflam inh	HT1080-NT tox	HT1080 IDH1KD tx	DT40 TDP1 no CPT
CN(C)c1ccc(/C=C(\Cl)c2nc3ccccc3s2)cc1	?	16.4µM	–	–	–	20.6µM
CC(Oc1ccc2c(-c3ccccc3)cc(=O)oc2c1)C(=O)NCCCn1ccnc1 (stereo not given)	–	23µM	–	–	–	15µM
Cc1ccc(C(C[N+](=O)[O-])c2c(C)[nH]n(-c3ccccc3)c2=O)cc1 (stereo not given)	–	4.6µM	–	–	–	5.8µM
O=C(Nc1ccc2c(c1)N(C1CCCC1)C(=O)c1ccccc1S2)c1ccccc1	·	?	·	·	·	12µM
Clc1ccccc1-c1cc2nc(NCc3ccco3)ccn2n1	·	?	?	–	–	?
CCNC(=S)N(CCc1c(C)[nH]c2ccc(C)cc12)Cc1cccs1	?	?	-53	?	?	?
CC[n+]1cccc(-c2nc3ccccc3s2)c1	–	?	–	–	–	–
Cc1nnc(Sc2cc(NCCCO)c([N+](=O)[O-])c3nonc23)s1	–	1.5µM	-105	16µM	16µM	2.1µM
CC(=O)Nc1cnc(-c2cc(C)c(O)c(C)c2)cn1	·	?	–	–	–	–
Cc1ccc(NC(=O)C(c2ccccc2)c2ccccc2)c(O)c1	–	–	-56	–	–	–
Cc1ccccc1-n1ncc(C(C)NS(=O)(=O)c2sccc2C)c1C (stereo not given)	–	?	–	–	–	?
Fc1ccc(-c2cc(-c3ccccc3)c3c(n2)-c2cc(F)ccc2OC3)cc1	·	–	·	·	·	–
COc1ccc(C2CC(c3cccs3)=NN2S(=O)(=O)c2ccc(C)cc2)cc1 (stereo not given)	·	23.1µM	–	–	–	23.1µM
CCCCNc1c(-c2ccc(Sc3ccc(OC)cc3)cc2)nc2cc(C)ccn12	?	?	–	?	?	–
COc1cccc(-c2nnc(NC(=O)c3ccc4ncsc4c3)o2)c1	–	16.4µM	–	–	?	14.6µM
O=C(N/C(=C\c1ccc([N+](=O)[O-])cc1)C(=O)N1CCCCC1)c1ccccc1Br	–	–	–	–	–	?
CC(=O)c1c(OCC(=O)O)ccc2c(C)cc(=O)oc12	·	–	–	–	–	–
CCOC(=O)N1CCN(c2nc(-c3cccc(OC)c3)cc(C(F)(F)F)n2)CC1	–	?	–	–	–	20.6µM
CCOc1ccc(CNC(=O)c2cc3c(=O)n(Cc4cccs4)ccc3nc2C)cc1	·	9.2µM	·	·	·	?
N=c1c2c(ncn1Cc1ccco1)Oc1cc(O)ccc1C2c1ccccc1 (stereo not given)	–	18.4µM	-62.2	–	–	?
COc1ccc(S(=O)(=O)N(C)C[C@@H]2OCCCC[C@H](C)Oc3ccc(NC(=O)Nc4ccc(C(F)(F)F)cc4)cc3C(=O)N([C@H](C)CO)C[C@H]2C)cc1	·	–	–	–	–	7.3µM
COc1ccccc1C(=O)Nc1c(C(=O)c2ccccc2)oc2ccccc12	·	18µM	·	·	·	?
COc1ccc(-n2nnnc2C(c2cccc(OC)c2OC)N2CCN(C/C=C/c3ccccc3)CC2)cc1 (stereo not given)	·	23µM	?	?	?	18µM
Cc1nc2scc(-c3cccs3)c2c(=O)n1-n1cccc1	–	–	–	–	–	?
CC(C)=CCN1CCN(Cc2nc(-c3ccc(F)cc3)cs2)CC1CCO (stereo not given)	–	?	–	–	–	?
SMILES	ELG1 DNA repair	DT40 TDP1 CPT	IL-1B inflam inh	HT1080-NT tox	HT1080 IDH1KD tx	DT40 TDP1 no CPT
O=C(Cc1cccs1)N1CCN(c2ccc([N+](=O)[O-])cc2)CC1	?	?	?	–	–	?
O=C(O)c1c(-c2ccccc2)oc2ccc(O)cc12	–	–	–	–	–	–
COc1cccc(Nc2ncc3nc(C)c(=O)n(CCc4ccccc4)c3n2)c1	·	–	·	·	·	–
CCOC(=O)c1cc(NC(=O)c2ccc(Cl)cc2)c(=O)n2c1oc1ccccc12	·	–	·	·	·	–
CC(=O)Nc1ccc(S(=O)(=O)NC(C)C(=O)NCC(c2ccco2)N2CCCCC2)cc1 (stereo not given)	–	–	–	–	–	–
Cc1ccc(-n2ncc(C(=O)NCCc3ccsc3)c2C2CCN(C(=O)OC(C)(C)C)CC2)cc1C	·	16.4µM	·	·	·	16.4µM
CCOC(=O)CCCCCC(=O)Nc1ccc2c(c1)C(=O)N([C@@H](C)CO)C[C@@H](C)[C@H](CN(C)S(=O)(=O)c1cccs1)OCCCC[C@H](C)O2	·	–	–	–	–	–
CCN1C(=O)c2ccccc2S(=O)c2ccc(C(=O)N3CCN(c4ccccc4)CC3)cc21 (stereo not given)	·	?	·	·	·	18µM
CCCCOCCCNC(=O)C[C@@H]1C[C@@]2(C(=O)OC)CCCCC=C2N(Cc2ccc(Cl)cc2Cl)C1=O	·	?	-59	?	?	?
CCCN=C(C)c1c(-c2ccccc2)[nH]n(-c2nc3ccccc3s2)c1=O	?	?	–	–	–	26µM
CCCC(=O)c1ccc(N2CCN(C(=O)c3ccccc3)CC2)c(F)c1	?	?	–	–	–	?
COc1ccccc1N(C1=NCCCS1)S(=O)(=O)c1ccc(C(C)(C)C)cc1	–	21µM	–	–	–	23µM
Cc1ccccc1OCCC(=O)OCC(=O)c1c(N)n(CC(C)C)c(=O)n(C)c1=O	·	?	–	–	–	?
Cc1ccc(NC(=O)C2CCCN2S(=O)(=O)c2cccc3cccnc23)cc1C (stereo not given)	·	?	·	·	·	21µM
c1ccc(C(NCCNC(c2ccccc2)c2ccccc2)c2ccccc2)cc1	–	?	–	–	–	21µM
CC(C)C(=O)COc1c2occc2cc2ccc(=O)oc12	–	–	–	–	–	–
Cc1ccc(NC(=O)CN2CCN(C)CC2)cc1Br	–	–	–	–	–	–
CCOc1ccccc1NC(=O)Nc1ccc2c(c1)OCO2	?	?	?	–	–	–
O=C(NC1CCCC1)c1cccc(S(=O)(=O)N2CCCCC2)c1	–	–	–	–	–[9.24 µM]	–
CCc1ccc(Nc2ncnc3sc4c(c23)CCCC4)cc1	·	21µM	·	·	·	18µM
